SKKanGAS inh: blocks kanamycin growth of S. pyogenes SKKanGAS strain. BacTiter-Glo, 6 h. inhibition, % at 7.5 µM. 300,000 compounds, 1.3% hits. AID 1662;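 active = mean replicate score, as percent of positive control median, at least 50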;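 also: strain carries kanamycin resistance gene driven by streptokinase promoter and grows in 40 µg/ml kanamycin; loss of luminescence reflects streptokinase promoter inhibition or plain growth inhibition; 0% = median of DMSO wells and 100% = positive control at its reference dose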
PP5 primary: blocks human protein phosphatase 5 activity; P53041; purified PP5c, OMFP substrate fluorescence; inhibition, % at 6.7 µM; 320,000 compounds, 0.18% hits;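 active = inhibition above the campaign's mean inhibition across all tested compounds plus 3 SD, cut at about 9.5% in these data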;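 also: 0% = DMSO only and 100% = 100 µM cantharidin control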
IDE inh: inhibits human insulin-degrading enzyme in HEK cells. P14735. FAbetaB cleavage, fluorescence polarization. inhibition, % at 5.59 µM. 320,000 compounds, 0.41% hits;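 active = percent inhibition above the average of all tested compounds plus 3 SD, set per screening campaign, cut at about 16% in these data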;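 also: IDE supplied by intact live HEK cells; FP after avidin binding of uncleaved biotin substrate so inhibition keeps polarization high; 0% = DMSO wells and 100% = 60 µM reference IDE inhibitor Ii1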
PP1 counter: counter-screen for PP5 inhibitors: inhibitors of human PP1-alpha; inhibition, % at 6.7 µM; purified PP1alpha, OMFP fluorescence; 320,000 compounds, 0.9% hits; P62136;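 active = inhibition above the mean inhibition of all tested compounds plus 3 SD, computed separately for each screening campaign, cut at about 15% in these data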
Target sequence (P62136 whole entry, looked up): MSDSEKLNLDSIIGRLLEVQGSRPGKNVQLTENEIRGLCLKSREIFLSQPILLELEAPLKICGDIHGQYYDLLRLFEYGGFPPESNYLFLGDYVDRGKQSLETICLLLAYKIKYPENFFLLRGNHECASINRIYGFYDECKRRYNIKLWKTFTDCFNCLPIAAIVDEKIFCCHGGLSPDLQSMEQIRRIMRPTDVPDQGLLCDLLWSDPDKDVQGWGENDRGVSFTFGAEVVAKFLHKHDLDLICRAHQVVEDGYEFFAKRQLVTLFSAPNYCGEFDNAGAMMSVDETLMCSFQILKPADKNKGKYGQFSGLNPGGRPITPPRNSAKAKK
IDE cell activ: boosts human insulin-degrading enzyme activity in HEK cells. P14735. FAbeta-B cleavage, fluorescence polarization; 0% vehicle, 100% cell-free pure enzyme wells. activation, % at 5.96 µM. 340,000 compounds, 0.073% hits;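 active = activation above the mean of all tested compounds plus 3 SD, set per screening campaign, cut at about 17% in these data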
Exocytosis inh: lytic granule exocytosis inhibition; inhibition, % at 10 µM; TALL-104 LAMP-1 surface exposure, flow cytometry; cells stimulated with thapsigargin and PMA; 360,000 compounds, 0.66% hits;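 active = inhibition above about 55%, limit read from the data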
The depositor's hits bear a star; x = no result shown. Rows were chosen to be rich in hits. Some 2.8% of all compounds tested hit in one or more screens of this group.

SMILES	SKKanGAS inh	PP5 primary	IDE inh	PP1 counter	IDE cell activ	Exocytosis inh
O=C(CSc1nnc(-c2ccc(F)cc2)c2ccccc12)Nc1cccc(Cl)c1	12	-2	0	16*	5	-2
O=C(COc1ccccc1)Nc1cccc(-c2nc3cc4ccccc4cc3[nH]2)c1	67*	2	1	2	2	30
Cc1ccc(NC(=O)c2nc[nH]c2C(=O)N[C@@H](C)c2ccccc2)cc1	66*	7	3	3	-1	1
C/C(=N\Nc1ccc(Cl)c(Cl)c1)c1ccc(-n2ccnc2)cc1	81*	1	3	9	-4	0
NS(=O)(=O)c1ccc(N=Nc2c(=O)[nH]n3c(=O)c4c([nH]c23)CCCC4)cc1	2	3	0	4	9	2
CN(C(=O)COC(=O)CCCN1C(=O)c2cccc3cccc(c23)C1=O)C1CCS(=O)(=O)C1 (centres undefined)	-6	-2	0	-3	5	1
CC(C)=CCc1cc([C@@H]2COc3c(ccc4c3C=CC(C)(C)O4)C2)c(O)cc1O	105*	8	5	-5	4	10
CSc1nsc2nc(=O)c(/C=C3\C(C)=Nc4ccc(C)cc43)c(N)n12	42	-3	-1	-1	-5	78*
C=CCN1C(=O)c2ccc(C(=O)OCC(=O)N(CC)C3CCS(=O)(=O)C3)cc2C1=O (centres undefined)	x	1	-3	0	22*	-6
O=c1[nH]c(C2CCN(S(=O)(=O)c3ccc4c(c3)OCCO4)CC2)nc2c1nnn2Cc1c(F)cccc1Cl	24	4	-4	17*	-4	-15
CC1CCCC(C)N1c1nnc(NC(=O)c2cc(-c3ccc(Br)cc3)on2)s1 (centres undefined)	51*	-1	-1	1	0	3
COc1ccc2c(c1)[nH]c1c(=O)n(CCN(C)C)cnc12	-2	1	-2	-1	2	-3
Cc1cc(C)c(C(=O)Nc2ccc(Br)c(C(F)(F)F)c2)c(C)c1	72*	3	7	1	8	-1
Cc1cc(C)n(C(=O)/C(C#N)=N/Nc2cc(Cl)cc(Cl)c2)n1	90*	2	-6	-4	-2	4
CCN(CC(=O)Nc1c(F)cccc1F)C(=O)c1cccc(S(=O)(=O)NCc2ccccc2)c1	-1	1	-5	-2	1	-3
COc1ccc(Cl)cc1S(=O)(=O)NC(C)C(=O)NCc1ccc2c(c1)OCO2 (centres undefined)	-1	0	2	-3	1	-2
CCOC(=O)/C(=N/Nc1ccc(C)cc1)S(=O)(=O)c1ccc(Cl)cc1	20	0	-1	4	0	4
O=C1CC[C@@H]2CC3(C[C@@H]4CCN1[C@H]24)Nc1ccccc1NC3=NC1CCCCC1 (some centres undefined)	x	x	x	x	0	0
CN(C)CCCNC(=O)C1(O)c2cc(Br)ccc2NC(=O)N1c1ccc(Cl)cc1 (centres undefined)	-2	-3	-1	-3	3	-6
COc1cccc(-c2cc(C(=O)O)no2)c1	6	1	8	-5	-2	1
CCC(C)NC(=O)CC(NS(=O)(=O)c1ccc(NC(C)=O)cc1)C(C)C (centres undefined)	-1	0	-2	0	4	-2
CCC(C(=O)NCCCN1CC(C)CC(C)C1)n1nc(C)c2sc3ccccc3c2c1=O (centres undefined)	0	-1	-7	2	3	-4
NC1CCN(c2c(F)cc3c(=O)c(C(=O)O)cn(C4CC4)c3c2Cl)C1 (centres undefined)	74*	-3	-4	4	-3	-4
Cc1ccc(-n2[nH]c(C)c(C=Nc3cc(C)ccn3)c2=O)cc1	10	1	2	-8	0	-2
CN(C)S(=O)(=O)c1ccc(-c2csc(N/N=C/c3ccc(O)cc3)n2)cc1	65*	2	-5	0	1	101*
CCCc1c(C)[nH]c2ccc(C(=O)O)cc2c1=S	-18	x	x	x	1	-3
Cc1csc(NC(=O)c2ccc3ccccc3n2)n1	60*	3	1	0	4	-1
Cc1ccc2sc(N(CCCN(C)C)C(=O)c3nc4ccccc4s3)nc2c1C	8	3	5	4	15	1
CC1=C(C#N)C(=O)N(C2CCS(=O)(=O)C2)C(=O)/C1=C\c1ccco1 (centres undefined)	14	1	8	35*	x	x

Screens from PubChem.
